Reference: PubChem BioAssay
Activity calls are given as the source filed them.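 How the source made its calls, unless noted: active means fluorescence slope higher than the sample average by over 3 SD (cut at about -0.22 in these data, passing the limit was not always enough); inactive means the rest.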

Test system: not listed separately
Assay: endothelial E-selectin expression blockers – imaging, HUVEC, immunofluorescence, MLSMR starter and 10KST1 sets, primary screen (AID 487;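 active means visually confirmed hit in the image check and inhibition above 20%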;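 on inhibition: signal is fraction of cell area covered by stained E-selectin grains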;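 on nuclei count: 100% = median nuclei count of all wells on the same plate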)
Conditions: HUVEC TNFalpha-induced E-selectin immunofluorescence imaging, at 2 µM; inhibition: stronger effect = higher value; nuclei count: measured here: cell number, toxicity

Row | SMILES | inhibition | nuclei count [%]
1 | O=C(NCc1ccco1)c1cccc(S(=O)(=O)N2CCCCC2)c1 | -87.1% (inactive) | 120
2 | O=C(O)c1ccc(C2SCC(=O)N2Cc2ccccc2)cc1 (stereo not given) | 7.3% (inactive) | 101
3 | Nc1cc(N)nc(SCc2ccccc2)n1 | -26.1% (inactive) | 108
4 | O=C(NCCCN1CCN(c2cccc(Cl)c2)CC1)c1ccc(N2CCCC2=O)cc1 | 46.9% (inactive) | 105
5 | COc1ccccc1-n1c(SCC(=O)NC(C)(C)C)nnc1-c1ccco1 | -53% (inactive) | 117
6 | O=C(NCc1ccco1)c1cc2sccc2n1Cc1ccccc1 | -33.7% (inactive) | 110
7 | CC(Sc1n[nH]c(=O)[nH]c1=O)C(=O)OCc1ccccc1 (stereo not given) | -83.4% (inactive) | 116
8 | COc1ccc(OC)c(Nc2nc(-c3cccs3)cs2)c1 | -35.5% (inactive) | 110
9 | COc1cc(NC(=O)Nc2cccc(C(C)=O)c2)cc(OC)c1OC | -136% (inactive) | 97.7
10 | CN1CCN(c2ccc(Cl)cc2NC(=O)c2cccc(S(=O)(=O)N(C)C)c2)CC1 | 14.4% (inactive) | 88.8
11 | Brc1ccc2ncnc(Nc3ccc(N4CCOCC4)cc3)c2c1 | 29.5% (inactive) | 84.4
12 | COc1ccc(Cl)cc1NC(=O)CSc1nncn1-c1cccnc1 | 60.5% (active) | 93.1
13 | COc1cccc(NC(=O)c2ccccc2NS(C)(=O)=O)c1 | -133% (inactive) | 149
14 | O=S(=O)(c1cccc2c(S(=O)(=O)N3CCCC3)cccc12)N1CCCC1 | -17.4% (inactive) | 88.6
15 | CCN1CCN(c2nc3c(c(=O)n(C)c(=O)n3C)n2Cc2cccc3ccccc23)CC1 | 35.5% (inactive) | 80.6
16 | Cn1c(-c2ccccc2)cnc1SCc1nc2ccccc2c(=O)[nH]1 | -80.8% (inactive) | 109
17 | COc1ccccc1N1CCN(C(=O)c2cc(-c3ccc(Cl)c(Cl)c3)on2)CC1 | -17.9% (inactive) | 102
18 | COc1ccc(CN(CC(=O)NCC2CCCO2)C(=O)CCC(=O)Nc2cc(C)on2)cc1 (stereo not given) | 13.1% (inactive) | 104
19 | CCc1ccc2[nH]c(=O)c(C(c3nnnn3CC3CCCO3)N3CCN4CCCC4C3)cc2c1 (stereo not given) | 13.9% (inactive) | 102
20 | COc1ccc(OC)c(NC(=O)C23CCC(C)(C(=O)C2)C3(C)C)c1 (stereo not given) | -103% (inactive) | 125

Row | SMILES | inhibition | nuclei count [%]
21 | CC(C)(C)NS(=O)(=O)c1ccc(CCC(=O)O)cc1 | -68.6% (inactive) | 110
22 | COc1ccc(COC(=O)c2n[nH]c3ccccc23)cc1F | -1.8% (inactive) | 107
23 | O=C(NC1CCCC1)C(NS(=O)(=O)c1cccc2nsnc12)c1ccccc1 (stereo not given) | -22.2% (inactive) | 109
24 | COc1ccc(C(C)NC(=O)c2ccoc2C)cc1OC (stereo not given) | 51.2% (inactive) | 54.3
25 | Cc1ccc(C(O)c2nc3ccccc3n2C(C)C)cc1 (stereo not given) | 28.8% (inactive) | 86.7
26 | CCOC(=O)c1cc(CC)sc1NC(=O)COC | 34% (inactive) | 80
27 | COc1ccccc1C1N(c2ccc(F)cc2)C(=O)C2CCCN21 (stereo not given) | 27.9% (inactive) | 91.4
28 | CCC1CCCCN1CCCNC(=O)c1ccc(CS(=O)(=O)Cc2ccccc2F)o1 (stereo not given) | -64.6% (inactive) | 91
29 | Cc1cc(C)n2nc(SCC(=O)N(C)Cc3ccccc3)nc2n1 | -18.9% (inactive) | 115
30 | O=C(NCC(=O)N(c1cccnc1)C(C(=O)NC1CCCCC1)c1cccnc1)c1ccco1 (stereo not given) | -37.8% (inactive) | 110
31 | O=C(Nc1sccc1C(=O)NCc1ccco1)c1cccnc1 | -92.1% (inactive) | 119
32 | COc1ccc(Cl)c(N2CCN(CCCNC(=O)Nc3ccc(C)cc3)CC2)c1 | 16% (inactive) | 108
33 | Cc1cccc(OCC(=O)Nc2cc(C)ccc2O)c1 | -15.1% (inactive) | 87.8
34 | COCc1nnc(SCC(=O)NC(C)c2ccccc2)n1-c1ccccc1 (stereo not given) | -18.5% (inactive) | 101
35 | COc1ccccc1N(CC(=O)NC1CCCC1)C(=O)c1csnn1 | -49.4% (inactive) | 126
36 | Cc1cccc(NC(=O)CCCCCN2C(=O)c3ccccc3C2=O)n1 | -68.6% (inactive) | 167
37 | O=C(Cc1cccs1)N(c1ccccc1)C1C=CS(=O)(=O)C1 (stereo not given) | 8.4% (inactive) | 88.2
38 | Cc1ccc(Cn2c(SCC(N)=O)nc3c2c(=O)n(C)c(=O)n3C)cc1 | 29.5% (inactive) | 72.3
39 | COc1cccc(CN2C(=O)C3(C(C#N)=C(N)OC4=C3C(=O)CCC4)c3ccccc32)c1 (stereo not given) | -15.9% (inactive) | 77.7
40 | COc1cccc(OCc2nnc(SCC(=O)OCc3ccccc3)o2)c1 | -31.4% (inactive) | 108

Target: Voltage-gated potassium channel subunit beta-2 (Rattus norvegicus) (UniProt P62483)
Sequence (P62483 whole entry, looked up): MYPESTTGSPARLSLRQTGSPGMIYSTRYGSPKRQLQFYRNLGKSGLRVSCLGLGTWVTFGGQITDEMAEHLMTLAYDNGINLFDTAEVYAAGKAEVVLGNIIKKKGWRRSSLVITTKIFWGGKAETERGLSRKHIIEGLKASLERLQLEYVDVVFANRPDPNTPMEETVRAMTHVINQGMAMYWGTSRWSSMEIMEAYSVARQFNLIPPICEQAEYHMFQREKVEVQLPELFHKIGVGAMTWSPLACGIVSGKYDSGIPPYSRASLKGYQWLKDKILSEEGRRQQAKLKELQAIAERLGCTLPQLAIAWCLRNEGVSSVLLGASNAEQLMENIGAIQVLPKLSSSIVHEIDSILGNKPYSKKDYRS
Assay: inhibitors of rat Kvbeta2 reductase activity – biochemical, NADPH fluorescence, primary screen (AID 622);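 further: slope of raw intensity against log time taken from 70 to 1610 s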
Conditions: recombinant KvBeta, 4-cyanobenzaldehyde reduction, at 10 µM, stronger effect = higher value

Row | SMILES | fluorescence slope
41 | O=C(NCc1ccco1)c1cccc(S(=O)(=O)N2CCCCC2)c1 | -0.462 (inactive)
42 | O=C(O)c1ccc(C2SCC(=O)N2Cc2ccccc2)cc1 (stereo not given) | -0.382 (inactive)
43 | Nc1cc(N)nc(SCc2ccccc2)n1 | -0.499 (inactive)
44 | O=C(NCCCN1CCN(c2cccc(Cl)c2)CC1)c1ccc(N2CCCC2=O)cc1 | -0.479 (inactive)
45 | COc1ccccc1-n1c(SCC(=O)NC(C)(C)C)nnc1-c1ccco1 | -0.504 (inactive)
46 | O=C(NCc1ccco1)c1cc2sccc2n1Cc1ccccc1 | -0.463 (inactive)
47 | CC(Sc1n[nH]c(=O)[nH]c1=O)C(=O)OCc1ccccc1 (stereo not given) | -0.305 (inactive)
48 | COc1ccc(OC)c(Nc2nc(-c3cccs3)cs2)c1 | -0.444 (inactive)
49 | COc1cc(NC(=O)Nc2cccc(C(C)=O)c2)cc(OC)c1OC | -0.438 (inactive)
50 | CN1CCN(c2ccc(Cl)cc2NC(=O)c2cccc(S(=O)(=O)N(C)C)c2)CC1 | -0.373 (inactive)
51 | Brc1ccc2ncnc(Nc3ccc(N4CCOCC4)cc3)c2c1 | -0.375 (inactive)
52 | COc1ccc(Cl)cc1NC(=O)CSc1nncn1-c1cccnc1 | -0.296 (inactive)
53 | COc1cccc(NC(=O)c2ccccc2NS(C)(=O)=O)c1 | -0.418 (inactive)
54 | O=S(=O)(c1cccc2c(S(=O)(=O)N3CCCC3)cccc12)N1CCCC1 | -0.355 (inactive)
55 | CCN1CCN(c2nc3c(c(=O)n(C)c(=O)n3C)n2Cc2cccc3ccccc23)CC1 | -0.46 (inactive)
56 | Cn1c(-c2ccccc2)cnc1SCc1nc2ccccc2c(=O)[nH]1 | -0.379 (inactive)
57 | COc1ccccc1N1CCN(C(=O)c2cc(-c3ccc(Cl)c(Cl)c3)on2)CC1 | -0.407 (inactive)
58 | COc1ccc(CN(CC(=O)NCC2CCCO2)C(=O)CCC(=O)Nc2cc(C)on2)cc1 (stereo not given) | -0.399 (inactive)
59 | CCc1ccc2[nH]c(=O)c(C(c3nnnn3CC3CCCO3)N3CCN4CCCC4C3)cc2c1 (stereo not given) | -0.382 (inactive)
60 | COc1ccc(OC)c(NC(=O)C23CCC(C)(C(=O)C2)C3(C)C)c1 (stereo not given) | -0.455 (inactive)

Row | SMILES | fluorescence slope
61 | CC(C)(C)NS(=O)(=O)c1ccc(CCC(=O)O)cc1 | -0.456 (inactive)
62 | COc1ccc(COC(=O)c2n[nH]c3ccccc23)cc1F | -0.444 (inactive)
63 | O=C(NC1CCCC1)C(NS(=O)(=O)c1cccc2nsnc12)c1ccccc1 (stereo not given) | -0.329 (inactive)
64 | COc1ccc(C(C)NC(=O)c2ccoc2C)cc1OC (stereo not given) | -0.383 (inactive)
65 | Cc1ccc(C(O)c2nc3ccccc3n2C(C)C)cc1 (stereo not given) | -0.418 (inactive)
66 | CCOC(=O)c1cc(CC)sc1NC(=O)COC | -0.321 (inactive)
67 | COc1ccccc1C1N(c2ccc(F)cc2)C(=O)C2CCCN21 (stereo not given) | -0.377 (inactive)
68 | CCC1CCCCN1CCCNC(=O)c1ccc(CS(=O)(=O)Cc2ccccc2F)o1 (stereo not given) | -0.416 (inactive)
69 | Cc1cc(C)n2nc(SCC(=O)N(C)Cc3ccccc3)nc2n1 | -0.435 (inactive)
70 | O=C(NCC(=O)N(c1cccnc1)C(C(=O)NC1CCCCC1)c1cccnc1)c1ccco1 (stereo not given) | -0.39 (inactive)
71 | O=C(Nc1sccc1C(=O)NCc1ccco1)c1cccnc1 | -0.461 (inactive)
72 | COc1ccc(Cl)c(N2CCN(CCCNC(=O)Nc3ccc(C)cc3)CC2)c1 | -0.479 (inactive)
73 | Cc1cccc(OCC(=O)Nc2cc(C)ccc2O)c1 | -0.446 (inactive)
74 | COCc1nnc(SCC(=O)NC(C)c2ccccc2)n1-c1ccccc1 (stereo not given) | -0.434 (inactive)
75 | COc1ccccc1N(CC(=O)NC1CCCC1)C(=O)c1csnn1 | -0.365 (inactive)
76 | Cc1cccc(NC(=O)CCCCCN2C(=O)c3ccccc3C2=O)n1 | -0.44 (inactive)
77 | O=C(Cc1cccs1)N(c1ccccc1)C1C=CS(=O)(=O)C1 (stereo not given) | -0.376 (inactive)
78 | Cc1ccc(Cn2c(SCC(N)=O)nc3c2c(=O)n(C)c(=O)n3C)cc1 | -0.333 (inactive)
79 | COc1cccc(CN2C(=O)C3(C(C#N)=C(N)OC4=C3C(=O)CCC4)c3ccccc32)c1 (stereo not given) | -0.414 (inactive)
80 | COc1cccc(OCc2nnc(SCC(=O)OCc3ccccc3)o2)c1 | -0.267 (inactive)
